Results as given in PubChem BioAssay (NCATS).
Inconclusive results are not listed. Active and inactive are the calls of the source. Unless noted, calls follow the shape of the dose curve; as a rule, active = well fitted curve in the direction sought with a large enough effect; inconclusive = small, poorly fitted or top-dose-only effect, or another doubt; inactive = no such curve, though single readings can be large; an effect the other way counts as inactive or inconclusive.

Key:
[1] = qHTS for Activators of Parkin Expression: LOPAC Validation Assay (NLuc Reporter) (AID 720572)
Procedure, shortened: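 Cells harboring the Parkin-promoter coincidence reporter were treated for 24 h at seven concentrations. NLuc output was measured sequentially after the FLuc channel and scaled between DMSO and positive control values.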

[2] = qHTS for Activators of Parkin Expression: LOPAC Validation Assay (FLuc Reporter) (AID 720573)
Procedure, shortened: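 FLuc signal from Parkin-promoter coincidence reporter neuronal cells, normalized to DMSO and positive control (100%). Cells (1,500/well) pre-incubated 24 h, then exposed to LOPAC compounds in 7-point dose response for 24 h at 37 C, 5% CO2.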

[3] = target: T1, Hexokinase-4 (Homo sapiens) + Glucokinase regulatory protein (Homo sapiens) (UniProt P35557+Q14397); assay: qHTS assay for inhibitors of recombinant human GCK-GKRP interaction: Diaphorase-coupled assay (AID 743205)
T1 sequence (P35557 whole entry, looked up): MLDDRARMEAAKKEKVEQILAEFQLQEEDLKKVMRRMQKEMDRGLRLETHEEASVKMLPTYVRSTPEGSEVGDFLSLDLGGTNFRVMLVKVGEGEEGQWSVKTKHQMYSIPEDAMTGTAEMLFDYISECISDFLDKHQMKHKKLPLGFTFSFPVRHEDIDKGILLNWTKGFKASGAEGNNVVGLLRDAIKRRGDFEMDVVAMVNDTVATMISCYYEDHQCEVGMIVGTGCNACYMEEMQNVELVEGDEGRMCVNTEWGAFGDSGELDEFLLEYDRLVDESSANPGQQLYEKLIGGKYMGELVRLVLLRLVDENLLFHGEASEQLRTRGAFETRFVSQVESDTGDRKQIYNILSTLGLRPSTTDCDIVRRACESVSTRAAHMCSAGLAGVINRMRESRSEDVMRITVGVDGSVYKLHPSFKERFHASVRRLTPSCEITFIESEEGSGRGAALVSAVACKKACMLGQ
T1 sequence (Q14397 whole entry, looked up): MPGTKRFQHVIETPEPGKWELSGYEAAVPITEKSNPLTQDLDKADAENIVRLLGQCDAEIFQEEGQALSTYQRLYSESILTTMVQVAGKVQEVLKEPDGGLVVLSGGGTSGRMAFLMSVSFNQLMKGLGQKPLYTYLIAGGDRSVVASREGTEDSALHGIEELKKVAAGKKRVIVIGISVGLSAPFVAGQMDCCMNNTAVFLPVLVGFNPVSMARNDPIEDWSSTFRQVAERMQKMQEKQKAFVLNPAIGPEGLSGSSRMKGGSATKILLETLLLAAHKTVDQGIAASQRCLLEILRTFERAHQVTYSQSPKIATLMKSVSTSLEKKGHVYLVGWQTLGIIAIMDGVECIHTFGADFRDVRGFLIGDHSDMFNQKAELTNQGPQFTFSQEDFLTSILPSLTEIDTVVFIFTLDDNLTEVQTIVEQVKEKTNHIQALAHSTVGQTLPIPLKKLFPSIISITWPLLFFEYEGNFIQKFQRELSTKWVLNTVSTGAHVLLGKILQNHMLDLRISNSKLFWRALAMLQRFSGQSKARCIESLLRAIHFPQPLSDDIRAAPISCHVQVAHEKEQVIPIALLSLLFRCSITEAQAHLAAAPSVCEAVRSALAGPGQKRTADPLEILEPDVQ
Procedure, shortened: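 A kinetic fluorescence read (Ex 525/Em 590 nm, every minute for 30 minutes) tracked resorufin from a G6PDH-diaphorase coupled GCK reaction. It contained 10 nM GST-GCK, 10 nM FLAG-GKRP, 5 mM glucose, 0.4 mM ATP in Hepes pH 7.6. Normalized to with/without-enzyme DMSO controls.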

[4] = target: T1, Hexokinase-4 (Homo sapiens) + Glucokinase regulatory protein (Homo sapiens); assay: qHTS assay for inhibitors of recombinant human GCK-GKRP interaction: ADP-Glo assay (AID 743206)
Procedure, shortened: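 Pin-transferred compounds meet a 15 nM GST-GCK/15 nM FLAG-GKRP/2 uM S6P mix (dispense concentrations). ATP is then added to 0.4 mM final with 5 mM glucose, and the reaction runs 60 min at room temperature. ADP is quantified luminescently.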

[5] = target: T1, Hexokinase-4 (Homo sapiens) + Glucokinase regulatory protein (Homo sapiens); assay: qHTS assay for inhibitors of recombinant human GCK-GKRP interaction: HTRF assay (AID 743207)
Procedure, shortened: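 After 60 min equilibration at room temperature with anti-FLAG XL665 and anti-GST antibodies, FRET ratio (665/615 nm, excitation 320 nm) was read. Proteins: GST-GCK and FLAG-GKRP, each 5 nM, plus 2 uM S6P, pH 7.1 buffer; GCK-free wells define minimum signal.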

[6] = Natriuretic polypeptide receptor (hNpr1) antagonism - Pilot counterscreen GloSensor control cell line (AID 1347045; calls by dose curve)
Procedure, shortened: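 HEK293 cGMP-sensor cells; 2% GloSensor reagent 2 h RT; LOPAC compounds in 1:5 titrations 30-50 min; 50 uM SNP 20 min; luminescence pre-read and post-read.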

[7] = target: Atrial natriuretic peptide receptor 1 (Homo sapiens) (UniProt P16066); assay: Natriuretic polypeptide receptor (hNpr1) antagonism - Pilot screen (AID 1347049; calls by dose curve;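 also: HEK293 cells with hNpr1 and GloSensor cGMP luciferase stimulated by 0.1 nM hNppA; agonist-evoked cGMP luminescence read 20 min after hNppA addition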)
Atrial natriuretic peptide receptor 1 (Homo sapiens), sequence (P16066 whole entry, looked up): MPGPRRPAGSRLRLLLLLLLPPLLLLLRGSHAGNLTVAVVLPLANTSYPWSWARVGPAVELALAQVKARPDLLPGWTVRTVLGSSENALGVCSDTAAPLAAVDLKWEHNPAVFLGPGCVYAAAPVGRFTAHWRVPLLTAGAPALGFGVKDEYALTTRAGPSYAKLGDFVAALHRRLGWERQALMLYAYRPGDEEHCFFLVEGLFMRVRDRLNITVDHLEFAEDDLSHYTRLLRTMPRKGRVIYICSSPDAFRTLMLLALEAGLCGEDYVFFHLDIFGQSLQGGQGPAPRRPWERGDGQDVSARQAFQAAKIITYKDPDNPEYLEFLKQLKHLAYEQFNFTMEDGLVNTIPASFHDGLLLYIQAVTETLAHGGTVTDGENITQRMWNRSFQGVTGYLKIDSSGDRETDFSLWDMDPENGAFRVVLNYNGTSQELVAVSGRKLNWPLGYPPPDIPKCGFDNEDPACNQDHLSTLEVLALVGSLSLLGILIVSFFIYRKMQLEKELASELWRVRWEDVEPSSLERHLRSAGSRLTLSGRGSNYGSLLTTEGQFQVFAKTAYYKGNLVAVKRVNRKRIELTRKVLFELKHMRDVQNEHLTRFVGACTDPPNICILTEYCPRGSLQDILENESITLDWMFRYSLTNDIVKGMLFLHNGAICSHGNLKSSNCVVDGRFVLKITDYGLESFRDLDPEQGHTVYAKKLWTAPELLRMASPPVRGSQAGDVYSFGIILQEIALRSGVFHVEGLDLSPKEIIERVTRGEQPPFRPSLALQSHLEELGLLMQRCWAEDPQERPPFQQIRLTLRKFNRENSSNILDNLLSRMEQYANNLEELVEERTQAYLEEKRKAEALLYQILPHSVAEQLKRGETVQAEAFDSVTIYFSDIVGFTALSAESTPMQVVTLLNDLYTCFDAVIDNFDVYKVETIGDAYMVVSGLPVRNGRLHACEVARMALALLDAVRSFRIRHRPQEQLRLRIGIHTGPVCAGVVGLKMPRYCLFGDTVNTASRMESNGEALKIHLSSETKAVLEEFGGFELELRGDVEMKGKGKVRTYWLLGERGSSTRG
Procedure, shortened: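 Cells expressing receptor plus cGMP biosensor are seeded and incubated overnight at 37C, then loaded with GloSensor reagent (2% final) at room temperature for 2 h. Library compounds go on for 30 min. A pre-read precedes agonist (hNppA, 0.1 nM final) and a 20-min readout.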

[8] = target: Atrial natriuretic peptide receptor 2 (Homo sapiens) (UniProt P20594); assay: Natriuretic polypeptide receptor (hNpr2) antagonism - Pilot subtype selectivity assay (AID 1347050; calls by dose curve)
Procedure, shortened: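 Read-out: GloSensor luminescence (CCD imager), baseline vs post-stimulation. HEK293 cells expressing hNpr2; compounds pre-incubated 30-50 min at ambient temperature; hNppC 1 nM final, 20 min.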

[9] = NS1 protein of Zika virus - qHTS assay to identify small molecule inhibitors in human HEK 293 cells (AID 1347053); also: nearly all actives have a fitted effect of over 55% in size
Procedure, shortened: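 Compound-treated (1 h pre-infection) HEK 293 cells infected with ZIKV MR766, MOI = 0.5; after 24 h at 37 C, NS1 read by TR-FRET; data normalized to uninfected and infected controls.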

[10] = target: T2, Tyrosine-protein phosphatase non-receptor type substrate 1 (Homo sapiens) + Leukocyte surface antigen CD47 (Homo sapiens) (UniProt P78324+Q08722); assay: CD47-SIRPalpha protein protein interaction - LANCE assay qHTS validation (AID 1347057; active = well fitted curve in the direction sought with a large enough effect in the signal ratio, with a control signal flat, not every such curve was filed as active; the % refers to the signal ratio)
T2 sequence (P78324 whole entry, looked up, the tested form may be a part): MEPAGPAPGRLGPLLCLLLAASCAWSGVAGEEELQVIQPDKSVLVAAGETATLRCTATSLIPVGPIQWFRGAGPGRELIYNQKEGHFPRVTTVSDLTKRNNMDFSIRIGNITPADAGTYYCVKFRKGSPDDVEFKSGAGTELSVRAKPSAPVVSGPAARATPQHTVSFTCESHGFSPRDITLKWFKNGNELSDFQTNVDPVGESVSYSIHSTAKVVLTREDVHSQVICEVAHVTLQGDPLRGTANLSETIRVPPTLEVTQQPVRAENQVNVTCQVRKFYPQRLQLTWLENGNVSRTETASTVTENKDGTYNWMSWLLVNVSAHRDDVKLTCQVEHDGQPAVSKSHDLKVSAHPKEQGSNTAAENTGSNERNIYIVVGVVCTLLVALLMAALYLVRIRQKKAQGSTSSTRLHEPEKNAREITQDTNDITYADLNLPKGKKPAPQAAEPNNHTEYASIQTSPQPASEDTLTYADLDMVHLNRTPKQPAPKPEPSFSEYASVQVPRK
T2 sequence (Q08722 whole entry, looked up, the tested form may be a part): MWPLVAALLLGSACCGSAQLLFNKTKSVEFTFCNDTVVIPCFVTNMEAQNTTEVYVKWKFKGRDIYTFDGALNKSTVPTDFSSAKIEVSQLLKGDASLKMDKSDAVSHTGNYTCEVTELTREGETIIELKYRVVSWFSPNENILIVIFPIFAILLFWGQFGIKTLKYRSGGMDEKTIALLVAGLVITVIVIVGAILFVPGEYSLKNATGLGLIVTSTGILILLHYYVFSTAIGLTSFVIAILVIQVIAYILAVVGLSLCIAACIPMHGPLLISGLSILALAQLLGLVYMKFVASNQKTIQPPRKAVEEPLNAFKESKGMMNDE
Procedure, shortened: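 Inhibition of soluble CD47/SIRPalpha ectodomain association by titrated compounds, measured as 665/615 nm time-resolved FRET ratio after sequential 30 min room-temperature incubations.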

[11] = target: T2, Tyrosine-protein phosphatase non-receptor type substrate 1 (Homo sapiens) + Leukocyte surface antigen CD47 (Homo sapiens); assay: CD47-SIRPalpha protein protein interaction - HTRF assay qHTS validation (AID 1347058; active = well fitted curve in the direction sought with a large enough effect in the signal ratio, not every such curve was filed as active; the % refers to the signal ratio)
Procedure, shortened: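 Soluble extracellular domains (6His-CD47, Avi-tag-biotinylated SIRPalpha) in PBS pH 7.4 with 0.05% IGEPAL CA-630. Compounds were preincubated 30 min at RT with CD47 and anti-His-Eu, then SIRPalpha and SAV-XL665 were added. TR-FRET 665/615 ratio.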

[12] = target: T2, Tyrosine-protein phosphatase non-receptor type substrate 1 (Homo sapiens) + Leukocyte surface antigen CD47 (Homo sapiens); assay: CD47-SIRPalpha protein protein interaction - Alpha assay qHTS validation (AID 1347059);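 also: bead proximity luminescence from CD47 binding SIRPalpha after compound preincubation with SIRPalpha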
Procedure, shortened: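 In PBS (pH 7.4) with 0.05% IGEPAL CA-630, compound is preincubated with biotin-Avi-SIRPalpha ectodomain before His-CD47 ectodomain and affinity beads are added. Light-protected room-temperature incubations; AlphaScreen readout.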

[13] = target: Parathyroid hormone/parathyroid hormone-related peptide receptor (Homo sapiens) (UniProt Q03431); assay: qHTS for PTHR1 Agonists: Optimization Screen against the NCGC LOPAC library (AID 1347079);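 also: GloSensor cAMP luminescence in HEK-293 GP2 cells expressing human PTHR1 with IBMX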
Parathyroid hormone/parathyroid hormone-related peptide receptor (Homo sapiens), sequence (Q03431 whole entry, looked up): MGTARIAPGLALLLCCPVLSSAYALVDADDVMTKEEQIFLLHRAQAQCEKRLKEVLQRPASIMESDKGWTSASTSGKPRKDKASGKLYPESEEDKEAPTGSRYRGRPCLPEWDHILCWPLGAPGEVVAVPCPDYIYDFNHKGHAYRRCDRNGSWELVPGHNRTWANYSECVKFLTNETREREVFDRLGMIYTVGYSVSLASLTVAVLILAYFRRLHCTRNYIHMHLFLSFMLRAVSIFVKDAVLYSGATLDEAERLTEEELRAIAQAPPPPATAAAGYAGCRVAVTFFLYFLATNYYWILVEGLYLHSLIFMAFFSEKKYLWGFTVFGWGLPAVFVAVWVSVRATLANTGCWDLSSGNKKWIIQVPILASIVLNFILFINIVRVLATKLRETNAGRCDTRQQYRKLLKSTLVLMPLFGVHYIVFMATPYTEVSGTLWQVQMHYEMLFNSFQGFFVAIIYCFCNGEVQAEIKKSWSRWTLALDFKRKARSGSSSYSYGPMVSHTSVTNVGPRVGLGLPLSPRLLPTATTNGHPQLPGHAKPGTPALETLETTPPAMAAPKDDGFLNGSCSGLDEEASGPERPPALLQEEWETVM
Procedure, shortened: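 Signal increase flags agonism. GP2 cells, derived from HEK-293, express human PTHR1 and a GloSensor cAMP construct.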

[14] = system: Zika virus NS2B-NS3 protease (unlinked); assay: Optimization of GU AMC qHTS for Zika virus inhibitors: Unlinked NS2B-NS3 protease assay (AID 1347151); also: nearly all actives have a fitted effect of over 80% in size
Procedure, shortened: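 Fluorescence gain (340/450 nm) over 15 min at room temperature, ~20% conversion, gave percent inhibition fitted to a 4-parameter Hill equation; enzyme was unlinked NS2B-NS3 (25 nM final), pH 8.0 Tris buffer.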

[15] = system: Zika virus NS2B-NS3 protease; assay: Primary screen GU AMC qHTS for Zika virus inhibitors (AID 1347154); also: nearly all actives have a fitted effect of over 70% in size
Procedure, shortened: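 Unlinked Zika NS2B hydrophilic domain/NS3 protease domain noncovalent complex (25 nM final) in 10 mM Tris-HCl pH 8.0, 0.01% Tween 20, with AMC peptide substrate. Fluorescence (ex 340, em 450 nm) change over 15 min, room temperature; percent inhibition fitted to 4-parameter Hill equation.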

[16] = target: Lysine-specific demethylase 5B (Homo sapiens) (UniProt Q9UGL1); assay: Optimization screen for KDM5B Histone Demethylases FDH coupled qHTS against the LOPAC library (AID 1347166)
Procedure, shortened: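 KDM5BDeltaAP (200nM final) in 50mM HEPES pH 7.5, 0.01% Tween-20 was preincubated with compound for 10 min at room temperature. A substrate mix of 12.5uM H3K4Me3, 25uM a-ketoglutarate, ascorbate, Fe2+, NAD+ and formaldehyde dehydrogenase was then added. NADH fluorescence (340/450 nm) was read initially and after 30 min.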

[17] = qHTS to identify inhibitors of the type 1 interferon - major histocompatibility complex class I in skeletal muscle: primary screen against the NCATS LOPAC collection (AID 1347405);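 also: human myoblasts with HiBiT tag on endogenous HLA-B stimulated by IFN-beta; lytic HiBiT luminescence reporting HLA-B protein level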
Procedure, shortened: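 HLA-B HiBiT myoblasts, IFN-b 4 ng/ml, dexamethasone-free medium; compounds 7-pt 1:4.3 titration, top 46 uM final; 24 h at 37 C; Nano-Glo HiBiT lytic reagent, 10 min RT, luminescence.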

[18] = Validation qHTS assay for inhibitors of Activation Induced Cytidine Deaminase (AID): UDG Counterscreen signal (AID 1347427)
Procedure, shortened: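 Fluorescence at 560 nm excitation, 665 nm emission reports UDG signal after 250 mM NaOH (2x) addition and 30 min. Enzymes (AID 1 uM, UDG 2 U/mL, at 4/3x) preincubated 10 min with compound, then 4 h with 4x 250 nM DJC20/DJC23 substrate at room temperature.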

[19] = target: Single-stranded DNA cytosine deaminase (Homo sapiens) (UniProt Q9GZX7); assay: Validation qHTS assay for inhibitors of Activation Induced Cytidine Deaminase (AID): AID signal (AID 1347429)
Single-stranded DNA cytosine deaminase (Homo sapiens), sequence (Q9GZX7 whole entry, looked up): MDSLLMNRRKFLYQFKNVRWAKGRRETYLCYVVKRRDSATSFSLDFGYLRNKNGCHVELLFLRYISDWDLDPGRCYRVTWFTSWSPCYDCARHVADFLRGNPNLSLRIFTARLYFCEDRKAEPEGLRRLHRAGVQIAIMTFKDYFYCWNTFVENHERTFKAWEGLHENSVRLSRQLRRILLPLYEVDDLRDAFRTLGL
Procedure, shortened: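 AID+UDG coupled FRET deamination; cpds up to 114 uM final; DJC20/DJC23 substrate, 4 hr RT; NaOH stop, 30 min RT; read Ex 540/Em 590.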

[20] = Primary qHTS for inhibitors of La Crosse Virus (LACV) - induced cell death in SH-SY5Y cells (AID 1508616);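 also: top concentration of the series differs between compounds; higher means more rescue of cells from virus-induced death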
Procedure, shortened: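 Cytopathicity rescue screen: compounds pinned onto SH-SY5Y cells, which are then infected with LACV (MOI 0.01) and held 6 days at 37C. Percent activity is scaled between infected DMSO control and uninfected DMSO control.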

[21] = target: Calcium and integrin-binding protein 1 (Homo sapiens) (UniProt Q99828); assay: Validation qHTS for Identification of Calcium Integrin Binding protein 1 (CIB1) Competitor (AID 1508618)
Procedure, shortened: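 In this qHTS validation, the LOPAC set (up to 114 uM) was tested for blocking CIB1 binding to a fluorescein-tagged alphaIIb peptide, with FP detection at 480/540 nm.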

[22] = Primary qHTS for small molecule stabilizers of the endoplasmic reticulum resident proteome: Secreted ER Calcium Modulated Protein (SERCaMP) assay (AID 1508630)
Procedure, shortened: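 The SH-SY5Y reporter protocol was run at 3 concentrations up to 38.3 uM (primary) or 11 concentrations (follow-up): 16 h compound, 100 nM thapsigargin for 4 h, then extracellular luciferase luminescence.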

[23] = target: Papain (Carica papaya) (UniProt P00784); assay: Primary qHTS assay for inhibitors of the protease papain (AID 1645873);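 also: papain turnover of Z-FR-AMC read as the AMC fluorescence gain over 10 min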
Papain (Carica papaya), sequence (P00784 whole entry, looked up): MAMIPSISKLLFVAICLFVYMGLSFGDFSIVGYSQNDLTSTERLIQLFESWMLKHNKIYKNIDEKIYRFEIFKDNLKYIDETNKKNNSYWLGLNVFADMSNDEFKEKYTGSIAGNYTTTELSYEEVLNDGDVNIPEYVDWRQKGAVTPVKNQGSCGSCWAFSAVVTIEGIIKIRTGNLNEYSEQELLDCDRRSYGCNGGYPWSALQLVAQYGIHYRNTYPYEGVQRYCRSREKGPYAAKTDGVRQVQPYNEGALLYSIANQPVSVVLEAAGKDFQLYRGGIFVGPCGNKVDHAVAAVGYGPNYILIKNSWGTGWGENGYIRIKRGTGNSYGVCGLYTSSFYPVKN

[24] = target: Catechol O-methyltransferase (Homo sapiens) (UniProt P21964); assay: Confirmatory Screen for Target Class Profiling of Small Molecule Inhibitors of Methyltransferases (AID 1745852; calls by dose curve); conditions: MTase-Glo luminescence, SAH detection, recombinant enzyme; measured here: COMT max response; stronger effect = lower value
[25] = target: Guanidinoacetate N-methyltransferase (Homo sapiens) (UniProt Q14353); assay: as above; conditions: activity change, negative = inhibition: at 57.3 µM (top of the series) unless noted
[26] = target: Nicotinamide N-methyltransferase (Homo sapiens) (UniProt P40261); assay: as above; conditions: MTase-Glo luminescence, SAH detection, recombinant enzyme; measured here: NNMT max response; stronger effect = lower value
[27] = target: Phenylethanolamine N-methyltransferase (Homo sapiens) (UniProt P11086); assay: as above; conditions: MTase-Glo luminescence, SAH detection, recombinant enzyme; measured here: PNMT max response; stronger effect = lower value
Phenylethanolamine N-methyltransferase (Homo sapiens), sequence (P11086 whole entry, looked up): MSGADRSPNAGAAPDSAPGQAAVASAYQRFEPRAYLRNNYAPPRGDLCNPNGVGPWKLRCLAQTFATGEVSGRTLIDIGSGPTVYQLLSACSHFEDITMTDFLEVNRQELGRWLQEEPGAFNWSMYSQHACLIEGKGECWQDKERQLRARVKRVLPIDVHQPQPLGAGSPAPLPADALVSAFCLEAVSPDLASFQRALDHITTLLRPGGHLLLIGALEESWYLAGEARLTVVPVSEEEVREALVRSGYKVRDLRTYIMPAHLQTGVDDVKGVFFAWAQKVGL

[28] = target: Metallo-beta-lactamase type 2 (Klebsiella pneumoniae) (UniProt C7C422); assay: qHTS to identify inhibitors of the New Delhi Metallo-beta-lactamase (NDM): assay validation screen against the NCATS LOPAC Collection (AID 1794843);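 also: nitrocefin turnover by NDM-1 measured as 485 nm absorbance at plateau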
Metallo-beta-lactamase type 2 (Klebsiella pneumoniae), sequence (C7C422 whole entry, looked up): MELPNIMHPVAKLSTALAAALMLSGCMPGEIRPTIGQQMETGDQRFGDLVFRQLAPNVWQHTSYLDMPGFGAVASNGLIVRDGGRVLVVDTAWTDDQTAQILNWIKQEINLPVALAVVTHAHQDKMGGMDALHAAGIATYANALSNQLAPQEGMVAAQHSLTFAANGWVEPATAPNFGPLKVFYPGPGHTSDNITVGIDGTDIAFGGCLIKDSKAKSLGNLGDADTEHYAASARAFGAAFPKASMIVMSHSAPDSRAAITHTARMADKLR
Procedure, shortened: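 Nitrocefin hydrolysis (50 uM substrate stock) by NDM-1, 2 nM final, was followed by 485 nm absorbance after compound preincubation; buffer was 50 mM HEPES pH 7.0, 1 uM ZnSO4, 0.01% Tween20.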

[29] = target: Glutathione peroxidase 1 (Homo sapiens) (UniProt P07203); assay: Primary qHTS Assay for Inhibitors of Recombinant Selenoprotein Glutathione Peroxidase 1 (GPX1) (AID 1845191); also: nearly all actives have a fitted effect of over 65% in size
Glutathione peroxidase 1 (Homo sapiens), sequence (P07203 whole entry, looked up): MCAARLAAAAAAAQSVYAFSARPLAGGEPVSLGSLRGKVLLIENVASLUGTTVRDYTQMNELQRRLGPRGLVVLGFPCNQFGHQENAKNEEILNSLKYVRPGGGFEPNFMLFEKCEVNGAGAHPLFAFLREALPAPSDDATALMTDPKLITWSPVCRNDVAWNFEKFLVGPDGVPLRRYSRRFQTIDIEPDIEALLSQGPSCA
Procedure, shortened: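 GPX1 10 nM, GR 100 nM, GSH 1 mM, NADPH 0.5 mM, CHP 0.5 mM (final). 30-min cpd preincubation, RT. Ex340/Em450 read t=0, t=15 min.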

[30] = target: Phospholipid hydroperoxide glutathione peroxidase GPX4 (Homo sapiens) (UniProt P36969); assay: Primary qHTS Assay for Inhibitors of Recombinant Selenoprotein Glutathione Peroxidase 4 (GPX4) (AID 1845192); conditions: outcome: dose series up to 50 µM unless noted; also: nearly all actives have a fitted effect of over 65% in size
Procedure, shortened: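 qHTS, GR-coupled: GPX4 200 nM + cpd 30 min RT → GSH 1 mM, NADPH 0.5 mM, GR 100 nM → CHP 0.5 mM start; fluor 340/450 at t0 and t15 min; no-enzyme wells as control.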

C[C@H](Cc1ccccc1)Nc1ncnc2c1ncn2[C@@H]1O[C@H](CO)[C@@H](O)[C@H]1O
inactive: outcome [1] | Potency [2] | outcome [3] | outcome [4] | outcome [5] | Potency [6] | Potency [7] | Potency [8] | outcome [9] | outcome [10] | outcome [11] | Potency [12] | outcome [13] | Potency [14] | Potency [15] | outcome [16] | Potency [17] | outcome [18] | Potency [19] | outcome [20] | outcome [21] | Potency [22] | Potency [23] | Potency [28] | Potency [29] | Potency [30]
4.48%: activity [26]
-12.3%: activity [27]
-28.1%: activity [24]
-3.97%: activity change, negative = inhibition [25]
